The values below come from PubChem BioAssay AID1445 (SRMLSC, 2008).

About 910 (0.41%) of roughly 220,000 compounds were called active.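 How the source made its calls: active means primary inhibition above the hit cutoff, then over 50% inhibition at one or more dose response concentrations (cut at about 23% in these data, passing the limit was not always enough); inconclusive means conflicting primary data, or primary hits not chosen for dose response; inactive means low primary inhibition, or under 50% at every dose.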 This excerpt belongs to a sample that is enriched for actives. Measured potencies and affinities stand elsewhere.

The target in this assay is Aminopeptidase N (Plasmodium falciparum (isolate 3D7)) (UniProt O96935). The experiment in a line: malaria alanyl aminopeptidase activity blockers – biochemical, fluorogenic H-Leu-NHMec substrate, 1536-well (AID 1445).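 Further: plate controls were DMSO full reaction for no effect and no enzyme background for full effect.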 The settings on record: recombinant M1AAP, H-Leu-NHMec fluorogenic kinetic assay; at 30 µM, stronger effect = higher value unless noted.
Chain of Aminopeptidase N (Plasmodium falciparum (isolate 3D7)) (O96935 whole entry, looked up): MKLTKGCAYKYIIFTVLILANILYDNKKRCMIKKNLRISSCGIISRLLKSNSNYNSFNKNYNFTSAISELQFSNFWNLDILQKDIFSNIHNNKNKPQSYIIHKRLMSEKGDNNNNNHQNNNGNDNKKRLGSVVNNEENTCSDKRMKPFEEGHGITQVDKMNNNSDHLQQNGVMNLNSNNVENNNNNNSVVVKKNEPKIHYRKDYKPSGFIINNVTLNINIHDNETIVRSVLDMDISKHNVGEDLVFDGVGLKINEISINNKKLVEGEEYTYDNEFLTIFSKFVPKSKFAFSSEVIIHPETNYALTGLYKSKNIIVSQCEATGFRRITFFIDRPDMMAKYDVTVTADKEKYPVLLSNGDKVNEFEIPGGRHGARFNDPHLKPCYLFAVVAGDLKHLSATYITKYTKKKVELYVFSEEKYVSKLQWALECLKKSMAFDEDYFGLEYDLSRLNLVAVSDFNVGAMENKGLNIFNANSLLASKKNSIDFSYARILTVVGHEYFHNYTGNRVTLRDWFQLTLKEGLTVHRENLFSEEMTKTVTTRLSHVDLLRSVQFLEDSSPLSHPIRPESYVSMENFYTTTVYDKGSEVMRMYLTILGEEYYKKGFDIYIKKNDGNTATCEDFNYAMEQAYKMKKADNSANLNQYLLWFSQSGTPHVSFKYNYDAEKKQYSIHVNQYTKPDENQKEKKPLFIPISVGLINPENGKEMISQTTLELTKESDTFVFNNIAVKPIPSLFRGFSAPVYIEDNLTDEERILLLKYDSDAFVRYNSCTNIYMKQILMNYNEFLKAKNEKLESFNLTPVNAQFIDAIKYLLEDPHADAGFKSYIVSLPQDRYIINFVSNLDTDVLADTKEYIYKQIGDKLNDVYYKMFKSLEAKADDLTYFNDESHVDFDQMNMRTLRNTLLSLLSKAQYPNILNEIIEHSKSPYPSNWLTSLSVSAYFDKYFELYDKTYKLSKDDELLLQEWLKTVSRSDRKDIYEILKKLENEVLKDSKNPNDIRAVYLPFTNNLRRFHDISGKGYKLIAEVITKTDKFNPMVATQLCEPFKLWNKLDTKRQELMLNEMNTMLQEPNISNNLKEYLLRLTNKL
Regarding `NC(=O)CSc1nnc(-c2cccnc2)n1Cc1ccccc1`, the inhibition is -0.97% (inactive).
Regarding `O=S(=O)(c1ccc2ccccc2c1)N1CCN(C(=S)Nc2ccc(F)cc2)CC1`, the inhibition was 3.26% (inactive).
On to `CCC1CCCCN1C(=O)CCc1nnc(C2CCCCC2)o1` (stereo not drawn), for which the inhibition was 0.86% (inactive).
The result for `Cc1ncc(CO)c(/C=N/NC(=S)Nc2ccc(C(C)C)cc2)c1O` reads 9.46% (inactive); that for `Cc1cc(C)n(-c2ccc(Oc3ccccc3)c(S(=O)(=O)O)c2)n1`, 1.18% (inactive).
The value for `CCOC(=O)C1ON2CCCCC2C1(O)C(F)(F)F` (stereo not drawn) was 4.11% (inactive); that for `CCCn1c2ccccc2c2nnc(SCC(=O)Nc3cc(C)on3)nc21` was 10.3% (inactive); that for `COc1ccc(NC(=O)C2C3C=CC(C3)C2C(=O)NCc2ccccn2)c(OC)c1` (stereo not drawn) was 25.6% (active).
The value for `O=C(NCc1ccccc1)c1nc2ccccc2s1` was 1.19% (inactive).
On to `C[C@H](NC(=O)c1nc[nH]c1C(=O)N[C@@H](Cc1ccccc1)C(=O)OC(C)(C)C)c1ccccc1`, for which the inhibition is -12.4% (inactive).
In the case of `Cc1cccc(N2C(N)=C(C#N)C(C#N)(C#N)C2c2ccccc2)c1` (stereo not drawn), the inhibition was 7.85% (inactive).
The value for `Cc1cccc(N(CC(=O)NC2CCCC2)C(=O)CS(=O)CC(=O)Nc2ccc3c(c2)OCO3)c1` (stereo not drawn) was 1.66% (inactive); that for `COC(=O)c1c(N2C(=O)Nc3ccccc3N2O)sc2c1CCCC2` was 9.84% (inactive); that for `CC(C)Nc1nc(NNc2nc(Cl)nc(NC(C)(C)C)n2)nc(NC(C)C)n1` was -3.65% (inactive).
The value for `O=C(CCCN1C(=O)/C(=C/c2ccco2)SC1=S)Nc1cccc(C(=O)O)c1` was 6.76% (inactive); that for `Cc1cc(C(=O)OCn2nnc3ccccc3c2=O)c(C)n1-c1ccccc1` was 0.48% (inactive); that for `CCCS(=O)(=O)N1CCN(C(=O)c2ccco2)CC1` was 12.4% (inactive).
The result for `O=C(Nc1nc2ccccc2[nH]1)C1CC(=O)N(c2ccc3c(c2)OCCO3)C1` (stereo not drawn) reads -0.34% (inactive); that for `C/C(=N\NC(=O)c1ccccc1)c1cccc(Br)c1`, 4.52% (inactive).
Regarding `Cc1cccc(NC(=O)CN2C(=O)S/C(=C\c3ccc(O)c([N+](=O)[O-])c3)C2=O)c1`, the inhibition is 22.4% (inactive).
The result for `Cc1ccc(C(=O)c2cc3c(cc2[N+](=O)[O-])OCCO3)cc1` reads 1.34% (inactive); that for `CCOc1ccc2nc(NC(=O)CSc3ccc(Cl)cc3)sc2c1`, 2.68% (inactive); that for `COc1ccc(N2CCN(C(=O)CN3CCN(C(c4ccccc4)c4ccccc4)CC3)CC2)cc1`, 3.02% (inactive).
Consider `CCC1=NN2C(=N)/C(=C\c3cccn3-c3ccc(Cl)cc3)C(=O)N=C2S1`, for which the inhibition was 8.09% (inactive).
The result for `Cc1nn(-c2ccccc2)c(Cl)c1/C=C1\SC(=S)N(C)C1=O` reads -0.16% (inactive); that for `Cc1ccc2[nH]c(=O)c(CNC(C)C)cc2c1`, 11.4% (inactive); that for `CC(C)(C)NC(=O)NC(=O)COC(=O)CCCc1c[nH]c2ccccc12`, 3.27% (inactive).
For the compound `CCCCCCCCCc1nc2sc3c(c2c(=O)n1NC(=O)c1ccccc1[N+](=O)[O-])CC(C)(C)OC3`, the inhibition was -2.36% (inactive).
The result for `COCc1cc(C)nc(OCC(=O)N/N=C/c2ccc(O)cc2O)c1C#N` reads -7.94% (inactive).
The result for `CN(C)C(=O)CN1C(=O)C2CCCCN2C(=O)c2ccccc21` (stereo not drawn) reads 8.25% (inactive); that for `COc1ccc(NC(=O)C2CCCN(S(=O)(=O)c3cccc4cccnc34)C2)cc1OC` (stereo not drawn), 28.4% (active); that for `O=C(NC(Cc1ccccc1)C(=O)O)c1ccc(S(=O)(=O)N2CCOCC2)cc1` (stereo not drawn), -4.36% (inactive).
The value for `O=C(CCc1ccc(O)cc1)NNC(=S)NCCc1ccccc1` was -1.96% (inactive); that for `CCOc1cccc(Nc2cc3n(c(=O)n2)CCc2cc(OC)c(OC)cc2-3)c1` was 12.6% (inactive); that for `[2H]c1c([2H])c([2H])c(-c2nc(N3CCCCCC3)sc2C(=O)c2ccccc2)c([2H])c1[2H]` was 6.9% (inactive).
As to `O=S(=O)(c1ccc(F)cc1)N1CCN=C1SCc1cccnc1`, the inhibition was 0.03% (inactive).
Regarding `COc1ccc2c(c1)C=C(CN1CCN(C(C)C)C(CCO)C1)CO2` (stereo not drawn), the inhibition is -13.9% (inactive).
Turning to `S=c1[nH]c(-c2ccccc2)cn1/N=C/c1cccnc1`, the inhibition is 1.39% (inactive).
The result for `O=C1CC(c2ccco2)CC(O)=C1C=Nc1cc(Cl)ccc1Cl` (stereo not drawn) reads 4.23% (inactive).
The result for `Cc1ccc(N2CC(C(=O)NCCCn3ccnc3)CC2=O)cc1` (stereo not drawn) reads -4.35% (inactive); that for `O=C(CCn1c(=O)oc2ccccc21)Nc1ccc2c(c1)OCCO2`, -5.19% (inactive); that for `COC(=O)c1cc(NC(=S)N2CCN(C(=O)C3CCCO3)CC2)cc(C(=O)OC)c1` (stereo not drawn), -0.88% (inactive).
The value for `Cc1cccc(C)c1OCC(=O)Nc1cccc(-c2nnc(-c3ccccc3)o2)c1` was 1.97% (inactive); that for `C/C(=N\NC(=O)COc1cccc(Cl)c1)c1ccc2c(c1)OCCO2` was 3.02% (inactive).
In the case of `O=C(Nc1cccc(O)c1)c1cnn2cccnc12`, the inhibition was 13.6% (inactive).
Consider `CCC1=NN2C(=N)/C(=C\c3ccc(SCc4ccco4)o3)C(=O)N=C2S1`, for which the inhibition is 7.98% (inactive).
The value for `COc1ccc(Cl)cc1C(=O)NNC(=O)c1nc2nc(C)cc(C)n2n1` was 0.99% (inactive); that for `Cc1ccc(C2C(=O)N(C3CCC(C)CC3)CC(=O)N2C2CC2)cc1` (stereo not drawn) was 6.72% (inactive).
The value for `CC(C(=O)NC1=NCCS1)N1C(=O)c2ccccc2C1=O` (stereo not drawn) was 22.3% (inactive); that for `CCCOC(=O)c1ccc(Oc2c(-c3ccc(OCC)cc3O)n[nH]c2C)cc1` was -5.24% (inactive); that for `COc1ccc(C=C2C(=O)c3ccccc3C2=O)cc1O` was 13.7% (inactive).
The value for `COC(=O)C1=C(C(=O)OC)[C@@H]2N(Cc3ccccc3)c3ccccc3[C@@]23C[C@@H](C(=O)OC)N=C3N1` was 7.23% (inactive); that for `Cc1ccc(Cn2cccc(-c3nc4ccccc4s3)c2=O)cc1` was 10.1% (inactive); that for `c1ccc2c(c1)N1CCN=C1N2CCN1CCCCC1` was 5.87% (inactive).
Take `CC(=O)N1CCN(Cc2nc3cc(NC(=O)c4cccc(Br)c4)ccc3n2C)CC1`: the inhibition is 4.84% (inactive).
Regarding `Cc1ccsc1/C=N/NC(=O)c1ccc(-n2cccc2)cc1`, the inhibition was -0.71% (inactive).
Take `CCC(=O)c1cc2c(C)cc(=O)oc2c(C)c1O`: the inhibition was 4.77% (inactive).
The value for `CCOC(=O)N1CCN(C(=O)c2cnn3ccccc23)CC1` was 10.3% (inactive); that for `Cc1ccc(C(=O)NC(=S)Nc2ccc(CN3CCCCC3)cc2)c(C)c1` was 5.24% (inactive).
The result for `O=C(NCCOc1ccccc1F)c1cc(F)c(F)cc1Cl` reads 3.2% (inactive); that for `O=C(N/N=C\c1ccc(-c2ccccc2[N+](=O)[O-])o1)C1COc2ccccc2O1` (stereo not drawn), 5.3% (inactive); that for `CCCc1cc(=O)oc2cc(C)c(CN3CCCC3)c(O)c12`, 13.2% (inactive).
Regarding `Cc1c(NC(=O)C(C)OC(=O)/C=C/c2ccccc2)c(=O)n(-c2ccccc2)n1C` (stereo not drawn), the inhibition was -2.48% (inactive).
The value for `Cc1ccc(OCC(=O)Nc2ccc(S(=O)(=O)Nc3ccccn3)cc2)cc1C` was -0.21% (inactive); that for `COCCn1c(SCC(=O)NC(=O)NCc2ccccc2)nc2ccccc21` was -0.93% (inactive).
In the case of `CCOc1ccc(/C=C2\SC(=S)N(C)C2=O)cc1OC`, the inhibition was 9.35% (inactive).
Turning to `CCOC(=O)CCCCC(=O)c1[nH]c(=O)[nH]c1CSc1nc2ccccc2[nH]1`, the inhibition was 8.8% (inactive).
The result for `COC(=O)c1ccccc1NC(=O)CSc1nc2cccnc2n1C` reads -3.92% (inactive); that for `Cc1[nH]c2ccccc2c1CCNC(=O)CCC(=O)c1ccccc1`, 0.77% (inactive); that for `O=C(Cn1nnc(-c2ccc3c(c2)OCO3)n1)N1CCOCC1`, 0.39% (inactive).
The value for `O=c1[nH]c2cc3c(cc2cc1CN(Cc1cccnc1)Cc1nnnn1Cc1ccco1)OCCO3` was 26.5% (active); that for `CCOC(=O)C1CCCN(C(=O)c2cc(-c3ccc(F)cc3)nc3ccccc23)C1` (stereo not drawn) was 0.66% (inactive); that for `COc1ccc(OC)c(C2=NOC(C(=O)NCc3ccccn3)C2)c1` (stereo not drawn) was -2.41% (inactive).
The value for `COc1cc(C(=O)NCc2cn3ccccc3n2)cc(OC)c1OC` was 9.74% (inactive); that for `CCOC(=O)c1ccc2[nH]c3c(c2c1)CCCC3O` (stereo not drawn) was 0.31% (inactive).
On to `Cc1ccccc1NC(=O)CSc1nnc(-c2ccoc2C)n1CCc1ccccc1`, for which the inhibition is 8.39% (inactive).
The value for `COc1ccccc1N1C(=O)c2ccc(C(=O)Nc3nccs3)cc2C1=O` was 7.44% (inactive); that for `O=C1Nc2ccc(Cl)cc2C12Nc1ccccc1-c1nnc(SCc3ccccc3F)nc1O2` (stereo not drawn) was 19.9% (inactive).
Turning to `COCCNC(=O)COc1ncnc2ccc(Br)cc12`, the inhibition is 0.71% (inactive).
Turning to `CS(=O)(=O)C1=NSC2=NC(=O)/C(=C\c3cccn3-c3ccccc3Cl)C(=N)N21`, the inhibition is 12.3% (inactive).
For `Cn1c(O)c(C=NCC2CCNCC2)c(=O)n(C)c1=O`, the inhibition is -0.42% (inactive).
The result for `COC(=O)c1cn(-c2ccccc2)c(=O)c2ccccc12` reads 0.56% (inactive); that for `CCN(CCO)c1nc(SC)nc2c1sc1nc(-c3ccco3)c3c(c12)CCC3`, 20% (inactive); that for `COc1ccc(C(=O)ON=C2CCN(c3ccc([N+](=O)[O-])cc3)CC2)cc1`, 4.56% (inactive).
The result for `Cc1ccc(NC(=O)c2cc([N+](=O)[O-])ccc2N2CCCC2)cc1` reads 9.65% (inactive).
The value for `COc1cc(OC)cc(C2C(C#N)=C(N)Oc3n[nH]c(-c4cccnc4)c32)c1` (stereo not drawn) was 14.9% (inactive).
Turning to `O=C(/C=C/c1cccs1)NC(=S)Nc1ccccc1`, the inhibition was 22% (inactive).
Turning to `COc1cc(/C=C2\SC(c3ccc(C)cc3)=NC2=O)cc(OC)c1OC`, the inhibition is -0.48% (inactive).
The result for `COc1ccc(NC(=O)c2ccccc2C)c(OC)c1` reads 5.69% (inactive); that for `CCOC(=O)c1ccccc1NC(=O)c1cn(-c2ccc(C)c(C)c2)c(=O)c2ccccc12`, 1.24% (inactive); that for `N#C/C(=N\Nc1cccc(Cl)c1)C(=O)c1ccccc1`, 23.3% (active).
The result for `COC(=O)Cc1c(C)c2ccc(OCC(C)=O)c(C)c2oc1=O` reads 14.3% (inactive); that for `CCOP(=O)(O)c1cccc(OCCOCCOc2cccc(P(=O)(O)OCC)c2)c1`, -1.13% (inactive).

In general, inhibition refers to the drop in the measured response relative to a control, in per cent.
